Hit rate of the full screen: of about 13,000 compounds, about 3,200 (25%) showed an effect of 50% or more. This is one part of the list.
These compounds were tested on P. falciparum stage V gametocytes. Conditions: 48 h, 5 µM; inhibitor.
Set-up: BacTiter-Glo ATP luminescence viability of purified stage V gametocytes in 384-well plates, per cent inhibition versus DMSO

SMILES | % Inhibition [%]
NCC(NC(=O)c1ccc(-c2c[nH]c3ncccc23)s1)c1ccccc1 (stereo not drawn) [TCMDC-134154] | -44.12
CC(C)(C)c1cc(NC2CC2)nc(-c2ccccn2)n1 [TCMDC-125826] | 69.03
CC(C)(C)c1ccc(CN2CCC(CNC(=O)c3cc(-c4cccc(C(F)(F)F)c4)cs3)C2)cc1 (stereo not shown) [TCMDC-134442] | 107
CCn1c(-c2nonc2N)nc2c(Cl)ncc(O[C@H](CCN)c3ccccc3F)c21 [TCMDC-133566] | -5.634
COc1ccc(NC(=O)[C@H](Cc2ccccc2)Nc2cc(C)nc(NCCc3ccccc3)n2)cc1 [TCMDC-134774] | 119.9
N#CC(CC(=O)c1ccc(Cl)cc1)c1cccc(F)c1 (stereo not shown) [TCMDC-123760] | 17.52
O=C(Nc1cccc(CN2CCN(C(=O)c3ccccc3)CC2)c1)c1cccs1 [TCMDC-136325] | 14.84
O=C(NCc1ccccc1)Nc1ccc(-c2ccc(-c3nc4ccc(C(F)(F)F)cc4[nH]3)cc2)cc1 [TCMDC-133157] | -8.983
CC(C)CNCc1cccc(-c2cccc(CN(CCCN3CCN(C)CC3)C(=O)Nc3ccccc3)c2)c1 [TCMDC-140593] | 80.6
O=C(Nc1cc(Cl)ccc1-n1cncn1)C1(c2ccccc2)CC1 [TCMDC-125455] | 2.448
CO/C(=C\C=C\c1cc2cc(Cl)c(Cl)cc2[nH]1)C(=O)NCCCN1CCN(c2cccc(O)c2)CC1 [TCMDC-139248] | 6.724
Cc1ccc(Nc2nc(N/N=C/c3cccc(O)c3)nc(Nc3ccc([N+](=O)[O-])cc3)n2)cc1C [TCMDC-124125] | -28.14
O=C(Nc1ccccc1)c1ccc(N2CCC(COc3cccc(C(F)(F)F)c3)CC2)nc1 [TCMDC-134507] | -9.482
COc1cc2c(cc1OC)CC(NCCCCCCNCCc1ccc(Cl)cc1)CC2 (stereo not shown) [TCMDC-132038] | 103.4
O=C1CCCN1CCCNCc1cccc(-c2cccc(-c3nc4ccc(F)cc4[nH]3)c2)c1 [TCMDC-132765] | -41.49
COc1cccc2cc(C(=O)N[C@@H](CC(C)C)C(=O)N[C@H](/C=N/NC(=O)OC(C)(C)C)CC(=O)OC(C)(C)C)oc12 [TCMDC-136085] | 28.48
CC(=O)Nc1ccc(CN2CCc3ccc(NS(=O)(=O)c4ccc(-c5cccc(C(F)(F)F)c5)cc4)cc3CC2)s1 [TCMDC-132328] | 7.357
CC1CN(CCCn2c3ccccc3c3ccc(C(=O)CCCN(C)C)cc32)CC(C)N1 (stereo not drawn) [TCMDC-137742] | 88.42
COc1ccc(C(=O)Nc2nonc2-c2ccc(OC)c(OC)c2)cc1Cl [TCMDC-125400] | 30.18
COc1cccc(NC(=O)[C@H](C)n2c(=O)[nH]c3ccccc3c2=O)c1 [TCMDC-124998] | 68.49
CC(=O)Nc1nc(C(=O)Nc2cccc(-c3cccc(-c4nc5c(C)cccc5[nH]4)c3)c2)cs1 [TCMDC-137130] | -6.466
COc1ccc(CCN(C)CCCOc2ccc(NC(=O)COc3cccc4sc5ccccc5c(=O)c34)cc2)cc1OC [TCMDC-132117] | 17.11
O=C(NCc1ccc(F)cc1)c1cnc(N2CCN(c3ccncc3)CC2)c(Cl)c1 [TCMDC-134627] | -0.3882
CC(CN(C)C)Oc1ccc2[nH]c(-c3cccc(OCc4ccccc4)c3)nc2c1C#N (stereo not drawn) [TCMDC-133767] | 6.337

SMILES | % Inhibition [%]
CC1(C)N=C(N)N=C(N)N1c1ccc([N+](=O)[O-])cc1 [TCMDC-124128] | 35.22
CCC(CC)N1C(=O)C(c2ccccc2)(c2ccccc2)N=C1N [TCMDC-136516] | -14.59
Cc1ccc(Cl)c2sc(N3CCN(C(=O)c4ccc([N+](=O)[O-])o4)CC3)nc12 [TCMDC-124311] | 95.54
NS(=O)(=O)c1ccc(CNc2ccc3ncc(-c4ccc(OC(F)(F)F)cc4)n3n2)cc1 [TCMDC-136685] | 61.81
COc1cc(Nc2nccc(N3CCC(NC(=O)Nc4cccc(C(C)=O)c4)C3)n2)cc(OC)c1OC (stereo not shown) [TCMDC-133621] | -9.129
COc1ccc(Nc2nccc(N3CCC(NC(=O)C(C)c4ccc(Cl)cc4)C3)n2)cc1 (stereo not drawn) [TCMDC-133612] | -10.01
CC1(C)[C@H]2CC[C@@H](CNc3nc(NCCc4cnc[nH]4)nc(Nc4ccc(Oc5ccccc5)cc4)n3)[C@@H]1C2 [TCMDC-139744] | -37.07
COc1ccc2c(c1)Sc1ccccc1C(N1CCN(CCO)CC1)C2 (stereo not shown) [TCMDC-139028] | -3.41
CN1CCC(NCCS(=O)(=O)c2cccc(Nc3ccc(-c4cccc(F)c4)cn3)c2)CC1 [TCMDC-134370] | 8.325
c1ccc2c(C3CCN(CCCCOc4ccc5c(c4)CCN(C4CCC4)CC5)CC3)c[nH]c2c1 [TCMDC-136242] | 103
O=C(NCc1ccc(C(=O)NC2CCCCC2)cc1)c1ccc(O)c(-c2ccc(Cl)c(Cl)c2)c1 [TCMDC-140825] | -4.793
CN(CCCCNC(=O)c1ccc(-c2ccccc2)cc1)C1CCc2c(O)cccc2C1 (stereo not drawn) [TCMDC-139005] | -43.63
Cc1ccc2sc(N3CCN(C(=O)c4ccc([N+](=O)[O-])o4)CC3)nc2c1C [TCMDC-124314] | 93.58
Cc1cc(NCC2CCN(CC3CCCCC3)C2)nc(Nc2ccc(Cl)cc2)n1 (stereo not shown) [TCMDC-137020] | -71.76
O=C(/C=C/c1ccc(Cl)c(Cl)c1)NCCCCCN1CCN(C(=O)Nc2ccc(Cl)c(C(F)(F)F)c2)CC1 [TCMDC-135735] | -27.61
CSc1ccc(CN2CCC(NC(=O)c3ccc(-c4cccc(C(F)(F)F)c4)s3)CC2)cc1 [TCMDC-134340] | 5.591
S=C(NCCc1ccc(Cl)cc1)N1CCC(CN2CCC(c3c[nH]c4ccccc34)CC2)CC1 [TCMDC-140193] | 39.79
Cc1cc(N[C@@H](Cc2ccccc2)C(=O)NCCc2ccccc2)nc(NCCc2ccc(F)cc2)n1 [TCMDC-134867] | 49.67
CC(C)CCN1CCC(Oc2ccc(NC(=O)c3ccco3)cc2Cl)CC1 [TCMDC-133976] | 100.7
Cc1ccc(Cn2nc(N3CCNCC3)ccc2=O)cc1NC(=O)Nc1ccc(-c2ccccc2)cc1 [TCMDC-132580] | 107.8
COc1ccc(-c2cccc(NC(=O)c3cccc(C#N)c3)c2)cc1CN1CCN(C)CC1 [TCMDC-132624] | 71.95
Cc1cccc2nc(-c3ccc(-c4cccc(CN5CCN(c6ccc(C#N)cn6)CC5)c4)s3)[nH]c12.O=C(O)C(F)(F)F [TCMDC-133111] | -25.75
CC(=O)Nc1ccc(CN2CCC(NC(=O)c3ccc(-c4cccc(Cl)c4)s3)CC2)cc1 [TCMDC-134334] | 14.56
O=C(Nc1cccc(-c2cccc(-c3nc4ccc(F)cc4[nH]3)c2)c1)c1cnc[nH]1 [TCMDC-136932] | -61.11

SMILES | % Inhibition [%]
COc1ccc2nccc(N3CCC(SCCNCc4ccc5c(n4)NC(=O)CO5)C3)c2n1 (stereo not shown) [TCMDC-134206] | 10.7
CC(=O)N(Cc1nc(-c2cc(Cl)c(Cl)s2)cs1)c1c(C)cccc1C [TCMDC-135640] | -42.77
O=C(Nc1ccc(Cl)cc1)Nc1ccc(OCC(O)CN2CCCCC2)cc1 (stereo not shown) [TCMDC-123519] | 4.072
Cc1nc2ccccc2c(=O)n1/N=C/c1ccccc1[N+](=O)[O-] [TCMDC-125512] | 2.657
CCC(CC)(Cc1ccccc1)NC(=O)[C@H](CC1CCCCC1)Nc1ccc(C#N)c2ccccc12 [TCMDC-136634] | -0.7992
O=C(/C=C/c1cccs1)NC1CCC(CN2CCC(c3c[nH]c4ccccc34)CC2)CC1 (stereo not shown) [TCMDC-139759] | 42.82
COc1ccc2nc3cc(Cl)ccc3c(NCc3ccccc3)c2c1.Cl [TCMDC-137663] | -68.8
CCNc1cc(C(=O)N[C@@H](Cc2ccccc2)[C@H](O)CNC23CC4CC(CC(C4)C2)C3)cc(N2CCCCS2(=O)=O)c1 [TCMDC-135352] | 40.45
CN(c1ccccc1)c1ccnc(/N=C(\N)Nc2ccc(Cl)cc2)n1 [TCMDC-138941] | 49.31
COc1ccc(NC(=O)NC2CCN(c3ccnc4ccccc34)C2)cc1 (stereo not drawn) [TCMDC-133575] | 3.669
CN(C)c1ccc(CN2CCC(NC(=O)c3ccc(-c4ccc(N(C)C)cc4)s3)CC2)cc1 [TCMDC-134331] | 56.81
Fc1ccc2[nH]c(-c3ccccc3)nc2c1CN1CCC(N2CCCC2)CC1 [TCMDC-136310] | 4.53
NCCNS(=O)(=O)c1ccc(-c2ccnc3[nH]c(-c4ccncc4)cc23)cc1 [TCMDC-133364] | 20.68
CCc1nc(N)nc(N)c1-c1ccc2c(c1)CCCC2 [TCMDC-137366] | 1.403
Cc1cc(NC(=O)c2sc3ccccc3c2O)no1 [TCMDC-124522] | -1.25
COc1ccc(-c2cccc(NC(=O)c3cccc(C#N)c3)c2)cc1CN1CCCC1 [TCMDC-132623] | 25.04
O=C(Nc1cccc(-c2ccc(-c3nc4ccccc4[nH]3)cc2)c1)c1cnn2cccnc12 [TCMDC-136866] | -17.05
O=C(Nc1ccc(Br)cc1)N1CCC(n2c(-c3ccccc3)nc3cccnc32)CC1 [TCMDC-124743] | 60.37
Fc1ccc(NC(=S)NCCc2ccccc2)cc1 [TCMDC-123847] | -9.114
Cc1ccccc1OCC(=O)Nc1ccc(-c2nc3cc4ccccc4cc3[nH]2)cc1 [TCMDC-125670] | 10.69
Cc1cccc2[nH]c(-c3ccc(-c4cccc(CN5CCN(c6ccncc6)CC5)c4)cc3)nc12 [TCMDC-132913] | 17.14
COc1ccc2nc(-c3cccc(C)n3)nc(Nc3ccncc3)c2c1 [TCMDC-134670] | 106.1

— paper PMC4552634, “A New Set of Chemical Starting Points with Plasmodium falciparum Transmission-Blocking Potential for Antimalarial Drug Discovery” (PLoS ONE, 2015)
